The source of these data is PubChem BioAssay (NCI).

Test systems include NCI-H23 lung; NCI-H226 lung; NCI-H322M lung; HOP-62 NSCLC; NCI-H460 lung; NCI-H522 lung; A549/ATCC NSCLC; 786-0 renal; COLO 205 colon; DU-145 prostate.
Holding throughout (assay): NCI-60 one-dose screen, 48 h (100 = growth as untreated, 0 = no growth, -100 = all killed)
Settings in all cases: 10 µM unless noted

The panel holds about 83,000 compounds, 20% with a hit somewhere; the sample as a whole holds those more often.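 Step 1: grow cells in 96-well plates. Step 2: add test compound at a single concentration. Step 3: incubate 48 h. Step 4: record percent growth.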 Unmarked numbers belong to inactive results. Active and inactive are the calls of the source. How the source made its calls: active means growth percent below 10; inactive means the rest.

For `CCCCCCC(C)(O)c1ccccc1` (stereo not given), the growth with NCI-H23 lung was 102%; in the test on NCI-H226 lung, 106%; in the test on NCI-H322M lung it was 126%; with HOP-62 NSCLC, 105%; in the test with NCI-H460 lung, 110%; in the test on NCI-H522 lung it was 100%. Besides, the growth is 110% in the test on A549/ATCC NSCLC, 108% in the test with 786-0 renal, 114% with COLO 205 colon and 118% in the test on DU-145 prostate.
As for `Clc1ccc2nc(Cl)c3ccccc3c2c1`, the growth is 84.6% in the test on NCI-H23 lung; 71.7% in the test on NCI-H226 lung; 37.6% with NCI-H322M lung; 58.3% in the test on HOP-62 NSCLC; -1.38% (active) with NCI-H460 lung; 75.7% in the test on NCI-H522 lung. In addition, the growth was 28.7% in the test on A549/ATCC NSCLC, 46.8% with 786-0 renal, 78.3% with COLO 205 colon and 62.9% with DU-145 prostate.
For the molecule `COC(=O)CC1=C(C)/C(=C/c2[nH]c(-c3ccc[nH]3)cc2OC)N=C1C`, the growth in the test with NCI-H23 lung is 6.26% (active); in the test with NCI-H226 lung, 24.6%; in the test with NCI-H322M lung, 18.2%; in the test on HOP-62 NSCLC, -10.9% (active); with NCI-H460 lung, 4.72% (active); in the test with NCI-H522 lung it was -74.8% (active). Besides, the growth with A549/ATCC NSCLC is 9.1% (active); in the test on 786-0 renal, -2.31% (active); in the test with COLO 205 colon it was 9.09% (active); in the test on DU-145 prostate, 24.2%.
Take `CCN(CC)CCCNCCCNc1cc(OC)cc2cccnc12`: the growth in the test on NCI-H23 lung is 94.2%; in the test on NCI-H226 lung it was 81.9%; in the test with NCI-H322M lung it was 81%; in the test with HOP-62 NSCLC, 92.3%; in the test on NCI-H460 lung, 103%; with NCI-H522 lung it was 93.1%. For the same molecule, the growth is 92.4% in the test on A549/ATCC NSCLC, 94.4% with 786-0 renal, 24.6% with COLO 205 colon and 104% with DU-145 prostate.
`O=C(c1nn(-c2ccc(Cl)cc2)cc1O)n1nc(C(F)(F)F)cc1-c1ccccc1`: the growth is 32.8% in the test with NCI-H23 lung; 52.7% in the test with NCI-H226 lung; -1.34% (active) in the test on NCI-H322M lung; 34.6% with HOP-62 NSCLC; 34.9% in the test with NCI-H460 lung; 21.2% in the test on NCI-H522 lung. Moreover, the growth is 47.4% in the test with A549/ATCC NSCLC, 42.9% in the test on 786-0 renal, 7.24% (active) with COLO 205 colon and 49.2% with DU-145 prostate.
Regarding `O=C(CCc1nnc(Cn2cncn2)o1)c1nc2ccccc2[nH]1`, the growth in the test with NCI-H23 lung is 102%; in the test with NCI-H226 lung it was 101%; in the test on NCI-H322M lung, 115%; in the test with HOP-62 NSCLC, 103%; with NCI-H460 lung, 108%; with NCI-H522 lung it was 95.5%. For the same molecule, the growth in the test with A549/ATCC NSCLC is 105%; with 786-0 renal, 104%; with COLO 205 colon it was 124%; in the test with DU-145 prostate, 109%.
Consider `CCCCc1nc(Cl)c(CO)n1Cc1ccc(-c2ccccc2-c2nn[nH]n2)cc1`, for which the growth with NCI-H23 lung was 106%; with NCI-H226 lung it was 99.3%; in the test on NCI-H322M lung, 97.1%; with HOP-62 NSCLC, 97.7%; with NCI-H460 lung, 108%; with NCI-H522 lung, 92.8%. Moreover, the growth was 105% in the test with A549/ATCC NSCLC, 106% with 786-0 renal, 96.6% in the test with COLO 205 colon and 110% in the test with DU-145 prostate.
Regarding `Cc1cc(C)c2c(c1)N1OC(C2)C[C@H]1/C=C/c1ccccc1` (stereo not given in full), the growth in the test with NCI-H23 lung is 88.5%; in the test with NCI-H226 lung, 77.6%; with NCI-H322M lung, 81.3%; in the test on HOP-62 NSCLC it was 111%; with NCI-H460 lung it was 112%; in the test with NCI-H522 lung, 84.7%. Moreover, the growth is 95.2% in the test on A549/ATCC NSCLC, 102% in the test on 786-0 renal, 111% with COLO 205 colon and 117% with DU-145 prostate.
As to `COc1ccc(Cn2c(NCCCN(C)C)nc(=O)n(Cc3ccc(F)cc3)c2=O)cc1`, the growth in the test with NCI-H23 lung is 103%; in the test with NCI-H226 lung it was 90.7%; with NCI-H322M lung, 83%; in the test on HOP-62 NSCLC, 93.5%; with NCI-H460 lung, 108%; in the test on NCI-H522 lung, 95%. In addition, the growth was 110% with A549/ATCC NSCLC, 89.3% in the test on 786-0 renal, 94.8% in the test with COLO 205 colon and 99.4% in the test with DU-145 prostate.
`Cc1ccc(C=C2C(Cl)=C(Cl)C(Cl)=C2Cl)cc1`: the growth was -57.5% (active) in the test with NCI-H23 lung; -79% (active) in the test on NCI-H226 lung; -37.2% (active) in the test with NCI-H322M lung; -58.6% (active) with HOP-62 NSCLC; -31.3% (active) in the test with NCI-H460 lung; -57.2% (active) in the test on NCI-H522 lung. Moreover, the growth is -61.2% (active) with A549/ATCC NSCLC, -86.8% (active) with 786-0 renal, -80.3% (active) in the test on COLO 205 colon and -45.3% (active) with DU-145 prostate.
Take `COc1cc(C2CC(=O)Nc3c2cc(Br)c2ccccc32)cc(Br)c1OC` (stereo not given): the growth was 58.8% in the test on NCI-H23 lung; 27.1% in the test with NCI-H226 lung; 40.7% with NCI-H322M lung; 24% in the test with HOP-62 NSCLC; 10.9% with NCI-H460 lung; 21.3% with NCI-H522 lung. The growth in the test on A549/ATCC NSCLC is 3.52% (active); in the test on 786-0 renal it was 0.846% (active); in the test on COLO 205 colon it was 37.1%; in the test on DU-145 prostate, 64.7%.
As to `COc1ccc(-c2c(-c3cc(OC)c(OC)c(OC)c3)noc2N)cc1`, the growth in the test with NCI-H23 lung is 31.1%; in the test on NCI-H226 lung it was 16%; in the test with NCI-H322M lung, 43.2%; with HOP-62 NSCLC it was 41.4%; with NCI-H460 lung, 7.26% (active); with NCI-H522 lung, -28.9% (active). Also, the growth in the test with A549/ATCC NSCLC is 22.3%; with 786-0 renal, 20%; with COLO 205 colon, -72% (active); in the test on DU-145 prostate, -3.15% (active).
For the molecule `N#Cc1c(N)[nH]c(S)c1C#N`, the growth was 105% in the test on NCI-H23 lung; 97.5% with NCI-H226 lung; 108% in the test on NCI-H322M lung; 100% in the test with HOP-62 NSCLC; 107% in the test on NCI-H460 lung; 97.4% with NCI-H522 lung. In addition, the growth in the test on A549/ATCC NSCLC is 90.9%; with 786-0 renal, 107%; in the test on COLO 205 colon, 120%; in the test with DU-145 prostate, 112%.
For the molecule `O=C(OC[C@H]1O[C@H](OC(=O)c2cc(O)c(O)c(OC(=O)c3cc(O)c(O)c(O)c3)c2)[C@H](OC(=O)c2cc(O)c(O)c(OC(=O)c3cc(O)c(O)c(O)c3)c2)[C@@H](OC(=O)c2cc(O)c(O)c(OC(=O)c3cc(O)c(O)c(O)c3)c2)[C@@H]1OC(=O)c1cc(O)c(O)c(OC(=O)c2cc(O)c(O)c(O)c2)c1)c1cc(O)c(O)c(OC(=O)c2cc(O)c(O)c(O)c2)c1`, the growth is 19% in the test on NCI-H23 lung; 7.2% (active) in the test on NCI-H226 lung; 19.3% in the test on NCI-H322M lung; 46.2% in the test with HOP-62 NSCLC; 11.6% in the test on NCI-H460 lung; -11% (active) in the test with NCI-H522 lung. The growth in the test on A549/ATCC NSCLC is 34%; in the test on 786-0 renal it was 18.5%; in the test with COLO 205 colon it was 55.1%; with DU-145 prostate it was 30.3%.
